Results from PubChem BioAssay AID504850 (National Center for Advancing Translational Sciences (NCATS), 2011).
The whole screen tested about 2,300 compounds, of which about 1,200 (52%) were called active. About 34% were inconclusive and are not listed. Calls come from the whole dose curve; as a rule, active = well fitted inhibition curve with a large enough effect; inconclusive = small, poorly fitted or top-dose-only effect, or effect the other way; inactive = no such curve, though single readings can be large or run the other way. The set was probably picked from earlier hits. This is one part of the list.

Assay: Confirmation screen for delayed death inhibitors of the malarial parasite plastid, 48 hour incubation; note: nearly all actives have a fitted effect of over 65% in size
Conditions: P. falciparum-infected erythrocytes, luciferase growth; series mostly up to 28.7 µM
Outline: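 Erythrocytes infected with luciferase-expressing P. falciparum (2% hematocrit, 0.1% parasitemia) incubated with compounds 48 hours at 37 C, 5% CO2, in RPMI/Albumax. Growth inhibition scored as reduced luminescence after detection reagent.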
Potency is the fitted concentration of half-maximal effect.

Compound	Potency
C=CCNC(=O)c1onc(CSc2ccc(F)c(F)c2)c1C(=O)O	inactive
CCOC(=O)c1c(NC(=O)CSc2ccccc2C(=O)O)sc(C)c1C	inactive
CCCCCNc1nc2sc3c(c2c(=O)n1-c1cccc(Cl)c1)CCN(C)C3	7.08 µM (active)
CCN(CC)C1=N/C(=C\c2ccc(OC)cc2)C(=O)N1c1ccccc1	14.1 µM (active)
O=C(CN(c1ccc2c(c1)OCCO2)S(=O)(=O)c1ccccc1)NCc1ccc(Cl)cc1	7.94 µM (active)
CN(Cc1cccc(Cl)c1Cl)C(=O)c1ccc(NC(=O)CC#N)cc1	3.98 µM (active)
C=CCNC(=O)c1onc(CSc2cc(C)cc(C)c2)c1C(=O)O	inactive
CC(C)/C=C/CN1CCN(CCCc2ccccc2)C(CCO)C1 (centres undefined)	12.6 µM (active)
CCCCOc1ccc(NC2=NC3(CCCC3)N=C(N)N2)cc1	1.41 µM (active)
Nc1c(C(=O)CSc2nc3ccccc3o2)c(=O)[nH]c(=O)n1C1CC1	14.1 µM (active)
COc1ccc2c(c1OC)C(=O)OC2Nc1nc(-c2ccccc2)cs1 (centres undefined)	10 µM (active)
CN(CCOc1ccccc1)C(=O)C1CCC(=O)N(CCN2CCOCC2)C1 (centres undefined)	inactive
CC1=CC(=O)O[C@@H]1[C@@]1(C)C[C@H]2OC(=O)C[C@H]3[C@@H](C)C(=O)C(O)=C1[C@@]23CO	inactive
Cc1[nH]c(=O)c(C(=O)/C=C/c2ccccc2)c2c1CCCC2	6.31 µM (active)
O=C(c1ccc2c(c1)N(Cc1cccc(Cl)c1)C(=O)c1ccccc1S2(=O)=O)N1CCN(c2ccccn2)CC1	3.98 µM (active)
COc1ccc(NC(=O)N2CCCc3cc(C)ccc32)c(OC)c1	14.1 µM (active)
Cc1cc(C(C)(C)C)cc(C)c1CCNC(=O)c1ccc[n+]([O-])c1	14.1 µM (active)
CCOc1ccccc1CNC(=O)c1cc2oc3ccccc3c2n1CC	14.1 µM (active)
CSc1ccc(/C=C/C(=O)c2ccc(NC(=O)C(C)C)cc2)cc1	15.8 µM (active)
N#Cc1cc(S(=O)(=O)c2ccccc2)c(N)[nH]c1=O	inactive
CN(Cc1ccccc1)C(=O)c1ccc(NC(=O)Cc2cccc(NC(=O)C3CCCN(C(=O)CCc4ccccc4)C3)c2)cc1 (centres undefined)	7.08 µM (active)
CCCNC(=O)COC(=O)c1ccccc1C(=O)c1ccc(Cl)c([N+](=O)[O-])c1	12.6 µM (active)
Cc1ccccc1C1c2[nH]c3ccccc3c2CCN1Cc1cccn1-c1ncccn1 (centres undefined)	12.6 µM (active)
Cc1ccc2c(CN(C)Cc3cccc(Cl)c3)cc(=O)oc2c1C	inactive
